From PubChem BioAssay
FEN1 inhibitor: blocks human flap endonuclease 1. Potency, µM (highest dose often 114 µM), for the others: at the top dose activity change, negative = inhibition, most hits filed as inhibitors. hit rate 0.35% among 390,000. Recombinant FEN1 flap cleavage, fluorescence, 15 min. P39748; further: potency means the concentration at half of the fitted maximal effect; on the % scale 0 is the no-effect control and ±100 the full control effect; nearly all actives have a fitted effect of over 65% in size
Target sequence (P39748 whole entry, looked up): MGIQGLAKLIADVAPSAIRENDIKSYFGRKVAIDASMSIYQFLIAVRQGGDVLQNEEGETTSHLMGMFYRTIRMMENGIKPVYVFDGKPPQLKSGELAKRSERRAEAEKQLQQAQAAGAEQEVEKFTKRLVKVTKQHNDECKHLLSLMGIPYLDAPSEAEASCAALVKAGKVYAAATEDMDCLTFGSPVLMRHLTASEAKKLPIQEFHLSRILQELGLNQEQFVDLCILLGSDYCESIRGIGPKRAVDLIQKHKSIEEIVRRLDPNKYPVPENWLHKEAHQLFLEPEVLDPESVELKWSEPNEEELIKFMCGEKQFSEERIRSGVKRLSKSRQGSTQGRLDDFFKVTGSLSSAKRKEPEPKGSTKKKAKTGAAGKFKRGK
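Quantitative HTS format: each compound was titrated, incubated with 10 nM nuclease for 15 min at room temperature, then challenged with flap substrate at 50 nM final. Signal change over 15 min gave concentration–effect curves.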
PGK inhibitor: blocks T. brucei phosphoglycerate kinase | hit rate 0.043% among 380,000 | P07378 | PGK/GAPDH coupled, Kinase-Glo luminescence, 60 min | Potency, µM (highest dose often 57.5 µM), for inactives: at the top dose activity change, negative = inhibition, actives largely listed as inhibitors; further: potency means the concentration at half of the fitted maximal effect; on the % scale 0 is the no-effect control and ±100 the full control effect; nearly all actives have a fitted effect of over 60% in size
Target sequence (P07378 whole entry, looked up): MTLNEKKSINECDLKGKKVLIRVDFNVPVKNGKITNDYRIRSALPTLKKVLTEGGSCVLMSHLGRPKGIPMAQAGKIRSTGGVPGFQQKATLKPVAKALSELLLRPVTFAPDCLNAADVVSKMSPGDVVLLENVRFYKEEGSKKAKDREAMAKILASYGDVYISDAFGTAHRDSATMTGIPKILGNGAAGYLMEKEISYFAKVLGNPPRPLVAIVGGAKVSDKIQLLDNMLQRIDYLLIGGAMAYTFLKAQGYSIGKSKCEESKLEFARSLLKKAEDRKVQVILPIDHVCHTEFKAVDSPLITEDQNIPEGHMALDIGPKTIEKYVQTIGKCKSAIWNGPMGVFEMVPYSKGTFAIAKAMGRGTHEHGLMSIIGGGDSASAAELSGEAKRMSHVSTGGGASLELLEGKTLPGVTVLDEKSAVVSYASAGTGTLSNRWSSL
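Luminescent ATP detection (Kinase-Glo Plus) follows a 60-minute room-temperature incubation, with wells lacking PGK as controls. Buffer: 100 mM TEA (pH 7.6), 5 mM MgCl2, 0.01% Tween-20. Coupling enzyme GAPDH (100 nM final) supplies unstable 1,3-BPG in-well.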
TDP1 inh: inhibitors of human tyrosyl-DNA phosphodiesterase TDP1; Q9NUW8; recombinant TDP1, AlphaScreen DNA substrate cleavage; Potency, µM (highest dose often 130 µM), for the others: top-dose activity change, negative = inhibition, hits mostly inhibitors; hit rate 0.28% among 350,000; further: potency means the concentration at half of the fitted maximal effect; on the % scale 0 is the no-effect control and ±100 the full control effect; nearly all actives have a fitted effect of over 40% in size
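Steps: enzyme plus compound, 15 min RT; add biotin/phosphotyrosine-FITC oligonucleotide (15 nM final), react 5 min; add donor/acceptor beads (10 ug/ml final), 10 min; read AlphaScreen. Tdp1 at 1 nM final.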
Tb PFK inh-1: inhibitors of T. brucei phosphofructokinase; hit rate 0.17% among 330,000; Potency, µM (top dose mostly 57.5 µM), for inactives: at the top dose activity, negative = inhibition, usual class: inhibitors; O15648; T. brucei PFK, ADP-Glo luminescence;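 further: potency means the concentration at half of the fitted maximal effect; 0% = uninhibited 1x PFK enzyme wells and -100% = no-enzyme wells; nearly all actives have a fitted effect of over 60% in size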
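Compounds were pin-transferred as a titration series up to 57 uM into substrate buffer (0.5 mM F6P, 0.1 mM ATP, pH 8.0), then 1.25 nM PFK was added and reactions ran 45 min before ADP-Glo detection.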
WRN inhibitor: inhibitors of human WRN helicase | Q14191 | WRN helicase unwinding, fluorescent forked duplex, kinetic | Potency, µM (series often up to 114 µM), inactives show at the top dose activity change, negative = inhibition, most hits filed as inhibitors | hit rate 0.46% among 360,000; further: potency means the concentration at half of the fitted maximal effect; on the % scale 0 is the no-effect control and ±100 the full control effect; nearly all actives have a fitted effect of over 55% in size
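Primary qHTS, 1536-well format. 20 nM WRN + compound, 15 min RT; start with 100 nM forked fluorophore/quencher duplex, 2 mM ATP (final); kinetic read ex 525/em 598 nm.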
PI5P4Ka inh: blocks human PI5P4K alpha kinase activity. P48426. PI5P4Kalpha enzyme, ADP-Glo luminescence, 60 min; stronger effect = lower value. max response, %. hit rate 1.2% among 330,000; active means max response of -50% or lower; inconclusive means between -30% and -50%; inactive means -30% or higher; further: value at the top dose of about 77 µM; on the % scale 0 is the no-effect control and ±100 the full control effect
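Compounds were pin-transferred onto PI5P4Kalpha and substrate in HEPES pH 7.4 buffer with EGTA, CHAPS and 5% DMSO. ATP (5 microM final) started the reaction, which ran 60 minutes at room temperature before ADP-Glo detection.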
Tb PFK KinaseGlo: inhibits T. brucei PFK measured by ATP depletion; shares compounds with Tb PFK inh-1; Tb PFK enzyme, ATP depletion, Kinase-Glo Plus luminescence; Potency, µM (doses to about 57.5 µM), for the others: at the top dose inhibition; hit rate 47% among 1,100; AID 504636; calls by dose curve; further: potency means the concentration at half of the fitted maximal effect; nearly all actives have a fitted effect of over 60% in size
Tb PFK inh-2: validation of T. brucei phosphofructokinase inhibitors; shares compounds with Tb PFK inh-1; purified T. brucei PFK, ADP-Glo luminescence, 45 min; Potency, µM (highest dose often 57.5 µM), for the others: top-dose activity change, negative = inhibition, hits mostly inhibitors; hit rate 41% among 1,100; AID 504637;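 further: potency means the concentration at half of the fitted maximal effect; plate controls were full PFK enzyme control for no effect and no enzyme control for full effect; nearly all actives have a fitted effect of over 60% in size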
Active calls of the source: *; i = inactive; ? = inconclusive; . = no result shown; [ ] = dose if it differs, or a comment. Shown are actives, neighbours in structure and some others; about 1.5% of the full set was active somewhere. Unless noted, the call rests on the fitted dose curve; in most records, active means well fitted curve in the direction sought with a large enough effect; inconclusive means small, poorly fitted or top-dose-only effect, or another doubt; inactive means no such curve, though single readings can be large; an effect the other way counts as inactive or inconclusive.

SMILES | FEN1 inhibitor | PGK inhibitor | TDP1 inh | Tb PFK inh-1 | WRN inhibitor | PI5P4Ka inh | Tb PFK KinaseGlo | Tb PFK inh-2
CN1CCc2cc(O)cc3c2C1Cc1ccc(O)c(O)c1-3 (centres undefined) | . | . | 6%[56.1 µM] | . | . | . | . | .
Cc1c(Br)c([N+](=O)[O-])nn1CC(=O)Nc1ccc2nc3n(c(=O)c2c1)CCCC3 | -2% | -8% | 3% | ? | 8% | -9 | 24µM* | ?
ON=C1c2ccccc2-c2ccccc21 | 2% | i | . | ? | 6% | 178 | 7% | 6%
O=C1CC(N2CCC(n3c(=O)[nH]c4ccccc43)CC2)C(=O)N1c1ccc(F)cc1 (centres undefined) | -3% | -25% | -10% | -2% | 8% | -5 | . | .
Cc1ccc(NNC(=O)Nc2ccc(Cl)cc2)nn1 | -17% | -2% | . | 24µM* | ? | -12 | 24µM* | ?
CN1[C@H]2CC(=O)C[C@@H]1[C@@H](O)C2 | . | . | 6%[21 µM] | . | . | . | . | .
Cn1c(N)c(C(=O)COC(=O)Cc2ccc(Cl)c(Cl)c2)c(=O)n(C)c1=O | -21% | 1% | 1% | 9.5µM* | -2% | -3 | 6.7µM* | 12µM*
O=C(O)CC1S/C(=N/N=C/c2ccc(-c3ccc(Cl)cc3[N+](=O)[O-])o2)NC1=O (centres undefined) | ? | -16% | -7% | ? | ? | -52* | -33% | ?
O=C1c2ccccc2C(=O)N1SC1CCCCC1 | -5% | i | 4% | ? | 50µM* | 1 | 9.5µM* | 15µM*
CCOC(=O)COc1ccc2c(c1)c(C(C)=O)c(C)n2Cc1ccccc1 | -8% | -9% | 2% | -5% | -12% | 11 | . | .
O=C1CCC/C(=N/NC(=O)c2cc(NS(=O)(=O)c3cccs3)cc(NS(=O)(=O)c3cccs3)c2)C1 | 3% | -16% | . | ? | -29% | ? | 21µM* | ?
COc1ccc(CN2C(=O)c3cccnc3C2O)cc1 (centres undefined) | -6% | ? | -9% | 27µM* | -34% | -2 | ? | ?
CN1C(=O)NC(=O)/C(=C\C=C\c2ccccc2[N+](=O)[O-])C1=O | ? | -6% | 3% | ? | -1% | ? | 2% | ?
Cn1ccnc1 | ? | . | -9%[56.1 µM] | . | . | . | . | .
CC(C)(C)c1cc(C(=S)N2CCN(CCO)CC2)cc(C(C)(C)C)c1O | 13% | -2% | 7% | 30µM* | -27% | . | 12µM* | 24µM*
ClCCN(CCCl)c1ccc(C=Nc2ccncc2)cc1 | -21% | . | . | . | . | . | . | .
CCN1CC(CNC(=O)c2ccc3nc(Cc4cccc(Cl)c4)oc3c2)CC1=O (centres undefined) | 18% | 7% | 4% | ? | -7% | 1 | ? | 15µM*
Clc1c(Cl)c(Cl)c(Cl)c(Cl)c1Cl | . | . | 3% | . | . | . | . | .
C=C(C)C(=O)Nc1cccc(C2=NOC3(C2)C[C@@H](C(N)=O)N(C(=O)c2ccc(Cl)cc2)C3)c1 (some centres undefined) | ? | 2.2µM* | 13µM* | 9.5µM* | 45µM* | ? | 0.67µM* | 0.95µM*
Cc1cccc(NC(=O)COc2ccc(/C=N\n3cnnc3)cc2)c1 | -9% | -10% | 9% | ? | -7% | -5 | ? | -18%
COc1ccc(OC)c2c1C(=O)C(Cl)=C(Cl)C2=O | ? | i | . | 1.2µM* | -30%[11.6 µM] | -102* | 0.34µM* | 0.67µM*
C#C[C@@]1(O)CC[C@@H]2[C@@H]3CCC4=CC(=O)CC[C@@]4(C)[C@H]3CC[C@]21C | . | . | 13%[21 µM] | . | . | . | . | .
NCCNC[C@@H](N)CCCN=C(N)N[N+](=O)[O-] | . | . | 19% | . | . | . | . | .
CCC(=O)Nc1ccc(F)c(Cl)c1 | 0% | 0% | -3% | 30µM* | -4% | -2 | ? | ?
COc1ccc(NC(=O)Cc2ccc(Cl)c(Cl)c2)cn1 | 18% | -1% | -2% | 12µM* | 5% | -2 | 6µM* | 13µM*
SMILES | FEN1 inhibitor | PGK inhibitor | TDP1 inh | Tb PFK inh-1 | WRN inhibitor | PI5P4Ka inh | Tb PFK KinaseGlo | Tb PFK inh-2
CC(C)(O)C1C2OC(=O)C1[C@]1(O)C[C@H]3O[C@]34C(=O)O[C@H]2[C@]14C (some centres undefined) (tested in a mixture with another compound) | . | . | -8%[56.1 µM] | . | . | . | . | .
O=C1Nc2cc(Cl)c(Cl)cc2N2CCNC[C@H]12 | . | . | 11% | . | . | . | . | .
COc1ccc2c(c1)c(CCN1CCOCC1)c(C)n2C(=O)c1cccc(Cl)c1Cl | . | . | 23% | . | . | . | . | .
O=C(CSc1ccccc1)Nc1ccc(S(=O)(=O)Nc2ncccn2)cc1 | -2% | -1% | 2% | ? | ? | -17 | ? | -13%
Cc1nnc(NC(=O)c2cc(-c3ccco3)nc3ccccc23)s1 | . | . | -9% | ? | . | . | 9.5µM* | ?
O=C(COc1ccc(Cl)cc1)Nc1ccc2[nH]ncc2c1 | -2% | -1% | . | ? | -5% | -14 | 17µM* | 24µM*
COc1ccc(-n2c(=O)[nH]c3ccccc3c2=O)cc1 | -2% | 0% | 6% | -1% | -2% | 0 | . | .
O=C(CN1CCCC1)Nc1ccc(Cl)cc1C(=O)c1ccccc1 | 0% | -3% | 0% | 0% | 8% | -10 | . | .
N#CC1=C(N)C(C#N)(C#N)C(c2ccc[nH]2)C2CCCC=C12 (centres undefined) | -20% | . | 2% | ? | ? | . | 11% | -21%
COc1cccc(CN2CCC(n3nccc3NC(=O)CCOc3ccccc3)CC2)c1O | -2% | -4% | . | . | ? | 3 | . | .
CC(=O)Oc1ccc(CC(C(=O)O)N2C(=O)c3ccccc3C2=O)cc1 (centres undefined) | -4% | 32µM* | . | ? | -4% | 3 | 17µM* | ?
CC1COC2=C1C(=O)C(=O)c1c2ccc2c1CCCC2(C)C (centres undefined) | . | . | 20% | . | . | . | . | .
CS(=O)(=O)NN1C(=O)c2ccccc2NC1c1cc2ccccc2nc1Cl (centres undefined) | -17% | -2% | 2% | 21µM* | -2% | -2 | 9.5µM* | 24µM*
O=C(NNc1nc2ccccc2s1)Nc1ccc(Cl)c(Cl)c1 | 5% | i | . | ? | 6% | -7 | ? | -23%
O=C(Nc1ccc(Cl)cc1)Nc1ccc(S(=O)(=O)Nc2ncccn2)cc1 | -5% | -2% | -5% | 15µM* | 3% | -12 | 8.5µM* | 27µM*
